This is a sample that favours compounds with a hit; in the whole collection about 17% have one here.
HepG2 viability: HepG2 cytotoxicity, counter-screen for TGF-b inhibitors | HepG2 CAGA-GFP viability, ATP luminescence, 18 h | Potency, µM (top dose mostly 46.1 µM), inactives show top-dose activity change, negative = cytotoxicity, usual class: cytotoxic | 0.76% of 410,000 active | AID 588856
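HepG2 CAGA-GFP cells (1000/well, DMEM with 1% FBS) received compound, then TGF-beta at 500 pg/mL final, and were incubated 18 hours at 37 degrees C. Viability was read by CellTiter-Glo luminescence. Media-only wells were set as complete cell-killing and DMSO as no toxicity.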
DT40 TDP1 no CPT: qHTS for Inhibitors of human tyrosyl-DNA phosphodiesterase 1 (TDP1): qHTS in cells in absence of CPT. 15% of 420,000 active. Potency, µM (highest dose often 46.2 µM), for the others: at the highest dose activity change, negative = growth inhibition, actives largely listed as inhibitors. DT40 Tdp1-/- hTDP1 cells, no CPT, ATP luminescence, 48 h; note: % is set by controls: 0 for no effect and ±100 for the full control effect; nearly all actives have a fitted effect of over 55% in size
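Compound effects on proliferation are scored in DT40 Tdp1-/-;hTDP1 cells in the absence of CPT. ATP levels (CellTiter-Glo luminescence) are recorded after a ≥48 hr, 37 °C incubation.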
HT1080NT lethal: kills 2HG-producing HT-1080-NT fibrosarcoma cells | HT-1080-NT fibrosarcoma viability, CellTiter-Glo ATP luminescence, 48 h | 1.6% of 360,000 active | Potency, µM (doses to about 46.1 µM), inactives show at the highest dose activity, negative = less viability, most hits filed as cytotoxic | AID 686970;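 note: NT is the 2HG producing partner of a matched IDH1 knockdown line; 0% = DMSO-treated cells and -100% = media-only wells without cells; nearly all actives have a fitted effect of over 55% in size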
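Read-out is CellTiter-Glo luminescence after 10 minutes at room temperature, following 48 hours' compound treatment of HT-1080-NT cells (750 cells/well, RPMI, 5% FBS, 37 degrees C).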
HT1080 IDH1KD tx: HT-1080 IDH1 knockdown cell toxicity (counter line) | HT-1080 IDH1 knockdown viability, ATP luminescence, 48 h | 2% of 360,000 active | Potency, µM (top dose mostly 46.1 µM), inactives show at the top dose activity, negative = toxicity, usual class: cytotoxic;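 note: 0% = DMSO wells and -100% = cell-free medium wells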
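After a 2 h attachment period, IDH1KD HT-1080 cells took pin-transferred compound for 48 h at 37 °C; ATP-based luminescence after 10 min room-temperature reagent incubation reported viability.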
DT40 TDP1 CPT: growth inhibition of DT40 Tdp1-/-;hTDP1 cells with camptothecin (screen for TDP1 inhibitors). chicken DT40 Tdp1-/-;hTDP1 cells + 20 nM CPT, ATP luminescence, 48 h. Potency, µM (highest dose often 46.2 µM), for inactives: at the top dose activity change, negative = growth inhibition, most hits filed as inhibitors. 12% of 420,000 active. AID 686979; note: % is set by controls: 0 for no effect and ±100 for the full control effect; nearly all actives have a fitted effect of over 55% in size
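Cell growth measured by CellTiter-Glo luminescence after a minimum 48 h, 37 C compound exposure with 20 nM CPT in Tdp1-knockout DT40 cells stably expressing hTDP1, seeded 400/well; qHTS titration format.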
TGFb inhibitor: blocks TGF-b signaling; HepG2 CAGA-GFP TGF-b/SMAD3 reporter, GFP fluorescence, 18 h; TGF-beta stimulated, 500 pg/mL final; Potency, µM (doses to about 46.1 µM), inactives show top-dose activity, negative = inhibition, hits mostly inhibitors; 1.2% of 410,000 active; note: % is set by controls: 0 for no effect and ±100 for the full control effect; nearly all actives have a fitted effect of over 65% in size
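Per well, imaged GFP fluorescence of HEPG2 CAGA-GFP cells gives the signal; cells get compound, then TGF-beta (500 pg/mL final), 18 h at 37 degrees C; %Activity versus -TGF-beta and +DMSO controls.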
Active calls of the source: *; ! = not confirmed by another sample; [ ] = dose if it differs, or a comment. Calls come from the whole dose curve; as a rule, active = well fitted curve in the direction sought with a large enough effect; inconclusive = small, poorly fitted or top-dose-only effect, or another doubt; inactive = no such curve, though single readings can be large; an effect the other way counts as inactive or inconclusive. Potency is the fitted concentration of half-maximal effect.

What do the screens show for `COc1ccc(C(=O)Nc2ccccc2Cc2ccccc2)c(OC)c1`?
HepG2 viability: 6.6%; DT40 TDP1 no CPT: inconclusive; HT1080NT lethal: -15.2%; HT1080 IDH1KD tx: -15.3%; DT40 TDP1 CPT: 18.4µM*; TGFb inhibitor: inconclusive

How did Cc1cc(C(=O)OCn2nnc3ccccc3c2=O)c(C)n1-c1ccccc1 do in these assays?
HepG2 viability: 1.5%; DT40 TDP1 no CPT: 18.4µM*; HT1080NT lethal: -2.8%; HT1080 IDH1KD tx: -19.7%; DT40 TDP1 CPT: inconclusive; TGFb inhibitor: -3.6%

How did O=c1cc(O)c(Cl)c[nH]1 do in these assays?
DT40 TDP1 no CPT: -11.7%; DT40 TDP1 CPT: 2.9%

Results for Cc1ccc(-n2ncc3c(NCC(C)C)ncnc32)c(C)c1 ?
HepG2 viability: 3.5%; DT40 TDP1 no CPT: inconclusive; DT40 TDP1 CPT: 23.1µM*; TGFb inhibitor: 5.2%

Results for Cc1nn(C)c2c1c(-c1ccccc1)cc(=O)n2Cc1ccc(Cl)cc1 ?
HepG2 viability: -45.5%; DT40 TDP1 no CPT: -8.7%; DT40 TDP1 CPT: 2.1%; TGFb inhibitor: 3.1%

How did CCn1c(NC(=O)c2cccs2)c(-c2cccs2)c(=O)c2ccccc21 do in these assays?
HepG2 viability: 2.6%; DT40 TDP1 no CPT: -16.4%; HT1080NT lethal: 4.0%; HT1080 IDH1KD tx: 3.9%; DT40 TDP1 CPT: -25.6%; TGFb inhibitor: 0.0%

Results for CCN1C[C@@H]2[C@@H]3C(=O)N(Cc4ccccc4)C(=O)[C@@H]3[C@](C)(C1=O)N2C(=O)c1ccc(Cl)c(Cl)c1 ?
HepG2 viability: -26.4%; DT40 TDP1 no CPT: inconclusive; HT1080NT lethal: 0.5%; HT1080 IDH1KD tx: 7.1%; DT40 TDP1 CPT: inconclusive; TGFb inhibitor: inconclusive

Results for Nc1ccc(Oc2ncccn2)cc1 ?
HepG2 viability: -78.9%; DT40 TDP1 no CPT: 23.1µM*; HT1080NT lethal: -0.2%; HT1080 IDH1KD tx: 0.0%; DT40 TDP1 CPT: inconclusive; TGFb inhibitor: inconclusive

What do the screens show for `O=c1c(-c2cccc(F)c2)nc2cncnc2n1Cc1ccccc1Cl`?
DT40 TDP1 no CPT: -13.6%; DT40 TDP1 CPT: -4.3%

How did C[n+]1ccc(/C=C/c2c[nH]c3ccc(F)cc23)cc1 do in these assays?
HepG2 viability: -17.0%; DT40 TDP1 no CPT: 0.82µM*; HT1080NT lethal: -15.9%; HT1080 IDH1KD tx: inconclusive; DT40 TDP1 CPT: 1.64µM*; TGFb inhibitor: 84.1%

Results for CC(C)c1ccc(S(=O)(=O)N2CCN(C(=O)C3=COCCO3)CC2)cc1 ?
HepG2 viability: -12.6%; DT40 TDP1 no CPT: inconclusive; HT1080NT lethal: 3.8%[9.24 µM]; HT1080 IDH1KD tx: 1.1%; DT40 TDP1 CPT: inconclusive; TGFb inhibitor: 3.3%

What do the screens show for `O=C(CN1C(=O)NC(c2ccccc2)(c2ccccc2)C1=O)N1CCN(c2ccccc2F)CC1`?
HepG2 viability: -14.3%; DT40 TDP1 no CPT: 4.11µM*; HT1080NT lethal: -27.5%; HT1080 IDH1KD tx: -5.7%; DT40 TDP1 CPT: inconclusive; TGFb inhibitor: inconclusive

What do the screens show for `CCN1CCN(Cc2ccc(NC(=O)c3cc(NC(=O)C(=O)c4c[nH]c5ccccc45)cc(OC)c3)cc2C(F)(F)F)CC1`?
HepG2 viability: 11.2µM*!; DT40 TDP1 no CPT: 20.6µM*; HT1080NT lethal: 16.4µM*; HT1080 IDH1KD tx: inconclusive; DT40 TDP1 CPT: 23.1µM*; TGFb inhibitor: inconclusive

How did CCOCCCNC(=S)Nc1ccc2nc(N3CCOCC3)cc(C)c2c1 do in these assays?
HepG2 viability: 0.7%; DT40 TDP1 no CPT: inconclusive; HT1080NT lethal: 1.3%; HT1080 IDH1KD tx: 0.6%; DT40 TDP1 CPT: -23.3%; TGFb inhibitor: -7.9%

Source: PubChem BioAssay
